Source: PubChem BioAssay AID1159580 (chemical genetic matrix, 2015)
The campaign covered roughly 5,500 compounds. About 2,000 (36%) were called active. Another 18% or so got no clear call; they are omitted. Cut-off read from the data, not from the text of the source: active = normalized growth mostly below about 0.91 (no sharp cut-off); inconclusive = no clear call, values can overlap the other calls; inactive = mostly above about 0.92. The list shows a part of the results.

Assay: chemical genetic growth profiling, strain panel (AID 1159580);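 note: tested at 20 µM; growth read once vehicle control cultures reached saturation at 30 °C; 1 = growth at the plate median or of vehicle wells; lower values mean less growth of the strain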
Conditions: growth OD

Measured: normalized growth

O=c1[nH]cnc2nc[nH]c12
inactive: S. cerevisiae deletion strains, locus YJR066W, strain TOR1, hits give low values 0.979 | S. cerevisiae deletion strains, locus YJR075W, strain HOC1, hits give low values 1.01 | S. cerevisiae deletion strains, locus YKL009W, strain mrt4, hits give low values 0.974 | S. cerevisiae deletion strains, locus YKL068W, hits give low values 1.02 | S. cerevisiae deletion strains, locus YKL085W, strain MDH1 (second series), hits give low values 0.984 | S. cerevisiae deletion strains, locus YKL085W, strain MDH1, hits give low values 0.984 | S. cerevisiae deletion strains, locus YKL160W, strain elf1, hits give low values 1.01 | S. cerevisiae deletion strains, locus YKR001C, strain vps1, hits give low values 0.975 | S. cerevisiae deletion strains, locus YKR026C, strain gcn3, hits give low values 1.02 | S. cerevisiae deletion strains, locus YKR091W, strain srl3, hits give low values 1.02 | S. cerevisiae deletion strains, locus YLL001W, strain dnm1, hits give low values 1.01 | S. cerevisiae deletion strains, locus YLL026W, hits give low values 1.02 | S. cerevisiae deletion strains, locus YLL041C, strain sdh2, hits give low values 1.02 | S. cerevisiae deletion strains, locus YLR027C, strain aat2, hits give low values 1.01 | S. cerevisiae deletion strains, locus YLR039C, strain RIC1, hits give low values 1.01 | S. cerevisiae deletion strains, locus YLR058C, strain SHM2, hits give low values 1 | S. cerevisiae deletion strains, locus YLR102C, strain apc9, hits give low values 0.979 | S. cerevisiae deletion strains, locus YLR113W, strain HOG1, hits give low values 1.01 | S. cerevisiae deletion strains, locus YLR221C, strain rsa3, hits give low values 1.02 | S. cerevisiae deletion strains, locus YLR258W, strain gsy2, hits give low values 1.01 | S. cerevisiae deletion strains, locus YLR262C, strain YPT6 (second series), hits give low values 1.02 | S. cerevisiae deletion strains, locus YLR262C, strain YPT6, hits give low values 0.991 | S. cerevisiae deletion strains, locus YLR268W, strain sec22, hits give low values 0.971 | S. cerevisiae deletion strains, locus YLR320W, strain mms22, hits give low values 1.03 | S. cerevisiae deletion strains, locus YLR330W, strain CHS5, hits give low values 0.998 | S. cerevisiae deletion strains, locus YLR342W, strain FKS1 (second series), hits give low values 0.975 | S. cerevisiae deletion strains, locus YLR342W, strain FKS1, hits give low values 1.02 | S. cerevisiae deletion strains, locus YLR357W, strain rsc2, hits give low values 1.04 | S. cerevisiae deletion strains, locus YLR370C, strain arc18, hits give low values 1 | S. cerevisiae deletion strains, locus YLR371W, strain rom2, hits give low values 0.962 | S. cerevisiae deletion strains, locus YLR384C, strain iki3, hits give low values 1 | S. cerevisiae deletion strains, locus YLR418C, strain cdc73, hits give low values 0.994 | S. cerevisiae deletion strains, locus YML016C, strain PPZ1, hits give low values 0.995 | S. cerevisiae deletion strains, locus YML032C, strain rad52, hits give low values 0.988 | S. cerevisiae deletion strains, locus YML120C, strain ndi1, hits give low values 1.01 | S. cerevisiae deletion strains, locus YML124C, strain tub3, hits give low values 0.978 | S. cerevisiae deletion strains, locus YMR058W, strain fet3, hits give low values 1.02 | S. cerevisiae deletion strains, locus YMR078C, strain ctf18, hits give low values 0.997 | S. cerevisiae deletion strains, locus YMR125W, strain sto1, hits give low values 1.01 | S. cerevisiae deletion strains, locus YMR129W, hits give low values 1.01 | S. cerevisiae deletion strains, locus YMR205C, strain PFK2, hits give low values 1.02 | S. cerevisiae deletion strains, locus YMR223W, strain ubp8, hits give low values 0.985 | S. cerevisiae deletion strains, locus YMR231W, strain pep5, hits give low values 0.987 | S. cerevisiae deletion strains, locus YMR263W, strain SAP30, hits give low values 0.999 | S. cerevisiae deletion strains, locus YMR307W, strain GAS1, hits give low values 1.02 | S. cerevisiae deletion strains, locus YNL067W, strain RPL9B, hits give low values 1.02 | S. cerevisiae deletion strains, locus YNL071W, strain lat1, hits give low values 1.01 | S. cerevisiae deletion strains, locus YNL153C, strain GIM3, hits give low values 1.02 | S. cerevisiae deletion strains, locus YNL183C, strain NPR1, hits give low values 0.978 | S. cerevisiae deletion strains, locus YNL209W, strain ssb2, hits give low values 1.02 | S. cerevisiae deletion strains, locus YNL233W, strain BNI4, hits give low values 0.999 | S. cerevisiae deletion strains, locus YNL248C, strain rpa49, hits give low values 1.02 | S. cerevisiae deletion strains, locus YNL250W, strain rad50, hits give low values 0.977 | S. cerevisiae deletion strains, locus YNL271C, strain bni1, hits give low values 0.978 | S. cerevisiae deletion strains, locus YNL298W, strain CLA4, hits give low values 1 | S. cerevisiae deletion strains, locus YNL307C, strain MCK1, hits give low values 0.982 | S. cerevisiae deletion strains, locus YNL322C, strain KRE1 (second series), hits give low values 1.02 | S. cerevisiae deletion strains, locus YNL322C, strain KRE1, hits give low values 1.01 | S. cerevisiae deletion strains, locus YNR049C, strain mso1, hits give low values 1.03 | S. cerevisiae deletion strains, locus YNR052C, strain pop2, hits give low values 0.978 | S. cerevisiae deletion strains, locus YOL012C, strain htz1 1.01 | S. cerevisiae deletion strains, locus YOL147C, strain pex11, hits give low values 0.98 | S. cerevisiae deletion strains, locus YOR001W, strain rrp6, hits give low values 1.02 | S. cerevisiae deletion strains, locus YOR061W, strain CKA2, hits give low values 0.99 | S. cerevisiae deletion strains, locus YOR069W, strain VPS5, hits give low values 0.988 | S. cerevisiae deletion strains, locus YOR070C, strain gyp1, hits give low values 1.01 | S. cerevisiae deletion strains, locus YOR080W, strain dia2, hits give low values 1.03 | S. cerevisiae deletion strains, locus YOR083W, strain WHI5, hits give low values 1.01 | S. cerevisiae deletion strains, locus YOR106W, strain vam3, hits give low values 1.01 | S. cerevisiae deletion strains, locus YOR136W, strain idh2, hits give low values 0.973 | S. cerevisiae deletion strains, locus YOR144C, strain elg1, hits give low values 0.989 | S. cerevisiae deletion strains, locus YOR184W, strain ser1, hits give low values 0.98 | S. cerevisiae deletion strains, locus YOR231W, strain MKK1, hits give low values 1.02 | S. cerevisiae deletion strains, locus YOR265W, strain rbl2, hits give low values 1.03 | S. cerevisiae deletion strains, locus YOR270C, strain vph1, hits give low values 1.11 | S. cerevisiae deletion strains, locus YOR290C, strain snf2, hits give low values 1 | S. cerevisiae deletion strains, locus YOR316C, strain cot1, hits give low values 0.989 | S. cerevisiae deletion strains, locus YPL051W, strain arl3, hits give low values 1.03 | S. cerevisiae deletion strains, locus YPL055C, strain LGE1, hits give low values 1.03 | S. cerevisiae deletion strains, locus YPL078C, strain atp4, hits give low values 1.02 | S. cerevisiae deletion strains, locus YPL106C, strain sse1, hits give low values 0.994 | S. cerevisiae deletion strains, locus YPL240C, strain hsp82, hits give low values 1.01 | S. cerevisiae deletion strains, locus YPL256C, strain CLN2, hits give low values 0.996 | S. cerevisiae deletion strains, locus YPR119W, strain clb2, hits give low values 0.99 | S. cerevisiae deletion strains, locus YPR141C, strain kar3, hits give low values 0.977 | S. cerevisiae deletion strains, locus YPR163C, strain tif3, hits give low values 0.988 | S. cerevisiae deletion strains, locus YPR167C, strain met16, hits give low values 0.965 | S. cerevisiae deletion strains, strain wtn01, hits give low values 0.975 | S. cerevisiae strains, strain wild type, hits give low values 1
